Laboratory results as given in PubChem BioAssay AID570 (The Scripps Research Institute Molecular Screening Center, 2006).
In all, about 65,000 compounds went through this assay and about 45 (0.07%) were called active. For the sample, actives were picked, then their nearest neighbours and some compounds at random. Unmarked numbers belong to inactive results.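 How the source made its calls: active means inhibition above the mean of compound-free control plate wells plus 3 SD (cut at about 14% in these data); inactive means the rest.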

molecular target: Collagenase 3 (Homo sapiens) (UniProt P45452); assay: inhibition of MMP13 collagenase activity – biochemical, FRET peptide cleavage, primary screen (AID 570); conditions: MMP-13 fTHP FRET cleavage, Mca fluorescence; at 4 µM; stronger effect = higher value;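 further: 0% = DMSO wells and 100% = wells with reference MMP-13 inhibitor after basal subtraction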

| Compound | inhibition |
| --- | --- |
| CN(C(=O)C1CCOC1)c1nnc(-c2cccnc2)s1 (stereo not drawn) | -4.2% |
| Cc1noc(C)c1S(=O)(=O)N1CCCC(C(=O)Nc2nccs2)C1 (stereo not drawn) | 6.5% |
| COC(=O)c1ccc(CSc2nc3ccccc3c(=O)n2-c2cccc(OC)c2)o1 | -1.5% |
| CCOc1ccc(OCC)c(NC(=O)CN(C)S(=O)(=O)c2cccc3nsnc23)c1 | -2.8% |
| O=C(CCC(=O)OCC(F)(F)C(F)F)NCc1ccccc1 | 1.8% |
| CCc1nnc(NC(=O)c2c(O)c3c([nH]c2=O)CCCC3)s1 | -11% |
| CC12CCC(C(=O)N3CCN(c4ncccn4)CC3)(c3nc4ccccc4nc31)C2(C)C (stereo not drawn) | 0.1% |
| Cc1ccccc1C(OCC(O)CN1CCCCC1CCO)c1ccccc1 (stereo not drawn) | 1.3% |
| CC(C)(C)c1cc(CN2CCN(CCC#N)CC2)cc(C(C)(C)C)c1O | -0.2% |
| COc1cccc(-n2cc3c(c2-c2ccccc2)c(=O)n(C)c(=O)n3C)c1 | -1.8% |
| CCOC(=O)C1=C(C)NC(C)=C(C(=O)OCC)C1c1ccccn1 | -0.7% |
| O=C(C1CCN(S(=O)(=O)c2cccs2)CC1)N1CCCCCC1 | 6.3% |
| CCN(CC)Cc1c(C(=O)OC)nnn1-c1nonc1N | -0.9% |
| O=C(NCCN1C(=O)C2C3C=CC(C3)C2C1=O)Nc1ccccn1 (stereo not drawn) | 7.3% |
| COc1ccc2c(c1)OC(O)(C(F)(F)C(F)F)CC2=O (stereo not drawn) | 4.3% |
| CN(C)CCOC(=O)C(c1ccccc1)C1(O)CCCC1 (stereo not drawn) | 3.8% |
| O=C(CN1CCN(c2ncc(C(F)(F)F)cc2Cl)CC1)Nc1ccc2c(c1)OCO2 | 2.7% |
| O=c1nc2s/c(=C\c3ccco3)c(=O)n2nc1Cc1ccccc1 | 0.1% |
| C=CCC(NCCCO)c1cccc(OC)c1OC (stereo not drawn) | -1.4% |
| COc1ccc(N2CCN(C(=O)CSc3nnc4ncccn34)CC2)cc1 | 4.1% |
| N#CCSc1nc2ccccc2c(=O)n1-c1ccccc1 | -3.9% |
| CCOC(=O)CSc1nnc(CNC(=O)c2cccs2)n1-c1cc(OC)ccc1OC | -0.5% |
| CCOc1ccc(C(=O)Nc2ccncc2)cc1 | 3.1% |
| CCCn1c(SCC(=O)N2CCc3ccccc32)nnc1-c1ccncc1 | -0.9% |
| OC(COc1cccc2ccccc12)CN1CCN(c2ccccn2)CC1 (stereo not drawn) | 0.9% |

| Compound | inhibition |
| --- | --- |
| CNC(=O)CSc1nnnn1-c1ccc(C)cc1C | 1.5% |
| CCOc1nc(-c2ccc(OC)cc2)ccc1-c1noc(-c2cc(OC)c(OC)c(OC)c2)n1 | -11.5% |
| CCOC(=O)N1CCC(NC(=O)Cn2cc3c(n2)CCCCC3)CC1 | 3% |
| O=C1C(C=NCC2CCCO2)=C(O)c2ccccc21 (stereo not drawn) | 3.3% |
| Cc1cc(C)c(C#N)c(SCc2ccc3c(c2)OCO3)n1 | 3.3% |
| CCC(C)(C)NC(=O)C(c1cccn1C)N(Cc1ccc(C)cc1)C(=O)Cn1nnc2ccccc21 (stereo not drawn) | 2.1% |
| CCOC(=O)c1cc2occc2n1CC(=O)NC1CCC(C)CC1 (stereo not drawn) | 4.9% |
| O=C(C(NS(=O)(=O)c1cccc2nsnc12)c1ccccc1)N1CCN(c2ccccn2)CC1 (stereo not drawn) | 7.2% |
| CCN1CCN(Cc2nc3c(c(=O)n(C)c(=O)n3C)n2CC(=O)c2ccccc2)CC1 | -8.7% |
| COC(CCN(C)C)(c1ccccc1)c1ccccc1 | -0.2% |
| Cc1ccccc1NC(=O)NCc1ccco1 | 2.4% |
| CCCN1CC=C2C(C#N)=C(N)C(C#N)(C#N)C(c3cc(OC)ccc3OC)C2C1 (stereo not drawn) | -14.3% |
| c1nc(COc2nsnc2N2CCOCC2)cs1 | 2.5% |
| CSCCC(NC(N)=O)C(=O)N(C)CC(=O)Nc1ccc(C)cc1 (stereo not drawn) | -2.4% |
| CC(=O)NC(C)(C)C1CC=C(C)/C(=N\O)C1 (stereo not drawn) | 4.1% |
| CCC/C(O)=C1\C(=O)CC(C)(C)CC1=Nc1ccccc1OC | -1.2% |
| Cc1nc(CNS(=O)(=O)c2cccnc2)cs1 | 2.4% |
| Cc1ccc(Cc2cncc(O)c2)cc1S(=O)(=O)O | 1.3% |
| CCCc1nc2c3cnn(-c4cccc(Cl)c4)c3ncn2n1 | -4.1% |
| Cc1nc(NC(CC(C)C)C(=O)O)c2nc(C)oc2n1 (stereo not drawn) | 0% |
| O=C(CSc1n[nH]c(-c2cccnc2)n1)Nc1ccnc2ccccc12 | -1.2% |
| O=c1ccn(Cc2ccccc2Cl)cc1 | 0.5% |
| CCCCCCC(=O)N(O)C1CC(=O)N(c2ccccc2)C1=O (stereo not drawn) | 1% |
| CC(NC(=O)c1ccco1)C(=O)Nc1nc(-c2ccccn2)cs1 (stereo not drawn) | 1.6% |
| CCC1CCCCN1C(=O)Nc1cccc(NC(=O)N2CCCCC2CC)c1 (stereo not drawn) | -2.3% |

| Compound | inhibition |
| --- | --- |
| Cc1nc2ccccc2c2oc(C(=O)NCC3CCCO3)cc12 (stereo not drawn) | -8.8% |
| COC(=O)c1ccc(S(=O)(=O)c2ccc(C(=O)OC)s2)s1 | -1.3% |
| CC1CCN(C(=O)Cn2cc(C(=O)c3ccco3)c3ccccc32)CC1 | -1.8% |
| Cc1ccc(-n2nc3cc(Cl)c(NC(=O)c4ccco4)cc3n2)cc1 | -66.9% |
| COc1ccccc1CNC(=O)C1CCCN(S(=O)(=O)c2cccc3cccnc23)C1 (stereo not drawn) | 2.1% |
| Cn1c(Cc2csc(N)n2)nnc1SC/C=C/c1ccccc1 | 6.2% |
| CCOC(=O)CNC(=O)CSc1nnc(-c2cccc(OC)c2)n1CC | 3.6% |
| C=CCNC(=O)c1cc(-c2ccccc2O)on1 | 6% |
| O=C(CC1Oc2ccccc2NC1=O)NCCCN1CCN(Cc2ccccc2)CC1 (stereo not drawn) | -2% |
| COc1cc(Cl)c(S(=O)(=O)n2cnc(C)c2)cc1Cl | -1% |
| N#CC1=C(N)Oc2n[nH]c(CSc3ccccc3)c2C12C(=O)Nc1ccccc12 (stereo not drawn) | 1.5% |
| COc1cccc(-c2nnc(N(C)C(=O)c3ccno3)s2)c1 | -8.4% |
| CC(C)(C)n1nnnc1C(c1ccc2ncccc2c1)N1CCSCC1 (stereo not drawn) | -2.5% |
| CCOC(=O)N1CCN(S(=O)(=O)c2cc(Br)cc3c2N(C(=O)C2CC2)CC3)CC1 | 3% |
| CCOC(=O)N1CCN(C(=O)CNC(=O)Cc2ccc(Cl)cc2)CC1 | -1.6% |
| CCc1nnc(NC(=O)CSc2nnc(Cc3ccccc3)n2-c2ccc(OC)cc2)s1 | 3.3% |
| O=C(COc1ccccc1)N1CCc2ccccc2C1 | 1.4% |
| CCc1nnc(NC(=O)c2nc3nccc(C)n3n2)s1 | 1.3% |
| CCOC(=O)[C@H]1CCC[C@@H](NS(=O)(=O)c2ccc(NC(C)=O)cc2)C1 | 0% |
| C=CCOc1ccc(C2/C(=C(\O)c3c(C)[nH]c(C(=O)OC)c3C)C(=O)C(=O)N2CCN(C)C)cc1 (stereo not drawn) | 2.9% |
| COc1ccc(NS(=O)(=O)c2ccc(NC(=O)C(C)(C(F)(F)F)C(F)(F)F)cc2)nn1 | -10.5% |
| COc1ccc(CC(=O)c2ccc(O)cc2O)cc1OC | 2% |
| O=C(CN(CC1CCCO1)C(=O)CNS(=O)(=O)c1ccccc1)NCc1ccccc1 (stereo not drawn) | -0.3% |
| O=C(CCCN1C(=O)CCC1=O)Nc1ccc(Cl)c(C(F)(F)F)c1 | 1.9% |
| Cc1ccsc1CNn1cnnc1SCc1ccccc1F | 9.3% |

| Compound | inhibition |
| --- | --- |
| Cc1noc(COc2ccccc2OCC(O)CNC(C)(C)C)n1 (stereo not drawn) | -0.8% |
| CCN1C(=O)/C(=C\N2CCN(c3cccc(Cl)c3)CC2)SC1=S | 4.2% |
| COc1ncnc2c1N=C1CC(C)(C)CC(N)=C1S2 | 1.4% |
| Cc1ccc(S(=O)(=O)Cn2nnnc2CN2CCN(Cc3ccc4c(c3)OCO4)CC2)cc1 | -3.7% |
| C=CCn1c2ccccc2c2nnc(SC(CC)C(=O)Nc3nc(C)c(C(=O)OCC)s3)nc21 (stereo not drawn) | 2.6% |
| CCCCNC(=O)c1c[nH]c2ccc(S(=O)(=O)Nc3ccc(OCC)cc3)cc2c1=O | -4.5% |
| CCn1c(COc2ccccc2)nnc1SCC(=O)Nc1ccc2c(c1)OCCO2 | 0.5% |
| C=CCn1cnc2scc(-c3ccccc3)c2c1=O | 0.5% |
| C=CCNc1nnc(C)c2ccccc12 | 3.5% |
| COCCCNC(=O)C1CC(=O)N(c2ccc(C)cc2)C1 (stereo not drawn) | -1.3% |
| CCOC(=O)N1CCN(C(=O)C2CCN(S(C)(=O)=O)CC2)CC1 | -0.8% |
| COc1ccc(NC(=O)CN2CCN(S(=O)(=O)c3ccc(F)cc3)CC2)cc1Cl | -15.6% |
| CCC(=O)Nc1ccc2c(c1)nc(CCN1CCN(C)CC1)n2C | -0.5% |
| O=C(Cn1c(-c2cncs2)nc2ccccc21)NC1CCCC1 | -3.3% |
| N#CC(C(=O)c1ccc(S(=O)(=O)N2CCCCCC2)cc1)c1nc2ccccc2[nH]1 (stereo not drawn) | -11.8% |
| CC1(C)Oc2ccc3ccc(=O)oc3c2/C(=C/NCCO)C1=O | 2.5% |
| COc1ccccc1N(CC(=O)N1CCCCC1)S(=O)(=O)c1ccccc1 | 2.1% |
| CCn1cc(C(=O)N2CC=C(c3ccccc3)CC2)c(=O)c2ccc(C)nc21 | 0.8% |
| CCN1C(=O)/C(=C2/Sc3ccccc3N2CCCS(=O)(=O)O)SC1=S | 17.1% (active) |
| Cc1cc(Nc2cccc(C)c2C)n2ncnc2n1 | 6.6% |
| Cc1cccc(-n2c(O)c(C=Nc3ccccc3N)c(=O)[nH]c2=O)c1 | -15.8% |
| CCOC(=O)c1ccc(-n2c(C)nc3c(cnn3-c3ccccc3C)c2=O)cc1 | 7.5% |
| COc1ccc(Cn2nnc3c(=O)[nH]c(C4CCN(C(=O)c5ccccc5Cl)CC4)nc32)cc1 | 7.2% |
